Experimental data published in article PMC4336329 (PLoS ONE, 2015).
The campaign covered roughly 310,000 compounds. About 14,000 (4.5%) showed an effect of 50% or more. The effect is printed as a negative number. The sample holds strong results, similar compounds and a random draw of the others, so the mix is not that of the screen.

Biological target: human ether-à-go-go-related gene (hERG) potassium channel (human, UniProt Q12809)
Experiment: primary screen, population patch clamp on CHO cells stably expressing hERG; higher = less effect of the substance
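Also: peak tail current of the secondary pulse compared with the same well before compound.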

Sequence of human ether-à-go-go-related gene (hERG) potassium channel (Q12809 whole entry, looked up): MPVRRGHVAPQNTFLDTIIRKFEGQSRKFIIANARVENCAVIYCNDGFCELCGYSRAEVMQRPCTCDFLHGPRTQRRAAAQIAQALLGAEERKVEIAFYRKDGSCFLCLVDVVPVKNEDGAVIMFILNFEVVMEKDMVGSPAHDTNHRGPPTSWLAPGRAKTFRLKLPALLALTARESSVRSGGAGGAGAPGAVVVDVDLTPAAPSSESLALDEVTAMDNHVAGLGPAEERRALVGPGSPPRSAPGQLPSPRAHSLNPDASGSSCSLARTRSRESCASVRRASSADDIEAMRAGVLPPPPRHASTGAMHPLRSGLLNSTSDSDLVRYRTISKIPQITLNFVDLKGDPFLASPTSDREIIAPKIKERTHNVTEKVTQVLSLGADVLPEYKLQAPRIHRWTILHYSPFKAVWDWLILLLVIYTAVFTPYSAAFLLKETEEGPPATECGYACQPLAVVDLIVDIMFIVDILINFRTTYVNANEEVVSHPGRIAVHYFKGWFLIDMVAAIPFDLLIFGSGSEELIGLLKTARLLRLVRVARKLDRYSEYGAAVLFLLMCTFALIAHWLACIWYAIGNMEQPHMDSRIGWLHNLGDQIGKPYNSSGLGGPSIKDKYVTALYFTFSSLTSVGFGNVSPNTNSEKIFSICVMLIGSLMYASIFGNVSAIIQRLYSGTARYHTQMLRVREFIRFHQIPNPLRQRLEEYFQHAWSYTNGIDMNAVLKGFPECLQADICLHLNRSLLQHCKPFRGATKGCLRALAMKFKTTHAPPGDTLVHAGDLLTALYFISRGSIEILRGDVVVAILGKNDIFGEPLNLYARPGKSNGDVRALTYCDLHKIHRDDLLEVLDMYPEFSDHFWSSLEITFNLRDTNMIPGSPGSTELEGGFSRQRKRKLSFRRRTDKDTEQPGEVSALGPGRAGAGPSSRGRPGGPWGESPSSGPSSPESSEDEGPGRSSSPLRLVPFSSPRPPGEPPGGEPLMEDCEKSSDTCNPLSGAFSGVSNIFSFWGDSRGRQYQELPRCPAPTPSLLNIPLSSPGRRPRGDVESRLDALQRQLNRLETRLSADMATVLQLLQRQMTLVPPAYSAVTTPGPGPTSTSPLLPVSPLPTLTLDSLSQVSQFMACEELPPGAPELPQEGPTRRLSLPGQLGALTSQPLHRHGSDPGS

Row | Structure (SMILES) | hERG current change (%, negative = inhibition) at 10uM [%]
1 | CCOC(=O)c1nn(-c2ccc(F)cc2)c2c1CC/C2=C/c1ccccc1 | 8.7
2 | COc1ccc([C@H]2CC(=O)C=C(c3ccc(F)cc3OCc3ccccc3)C2)cc1OC | 12.1
3 | COc1ccc(F)cc1CN1CCN(CC(=O)Nc2ccccc2C(=O)NC2CC2)CC1 | -87.6
4 | O=C(N/C(=C\c1ccco1)C(=O)N1CCC(O)CC1)c1ccccc1 | 27.7
5 | O=C(c1cccs1)N1CCN(Cc2ccccc2)CC1 | -12.2
6 | Cc1cc(N2CCN(Cc3nc(-c4ccc(F)cc4)oc3C)CC2)cc(C)n1 | -53.8
7 | COc1cccc(C(=O)N/N=C/c2ccc(OC)c(COc3ccccc3C(N)=O)c2)c1 | -2.25
8 | Cc1ccc(CNC(=O)Cn2cnc(S(=O)(=O)N3CCCCC3)c2)o1 | -2.35
9 | CCOC(=O)C(C)Sc1nc(C2CC2)cc(C(F)(F)F)c1C#N (stereo not shown) | 5.04
10 | COc1ccc(C(=O)COC(=O)CNC(=O)c2cccc(OC(F)F)c2)cc1 | -64.6
11 | CCN(CC(=O)NCCc1ccc(S(N)(=O)=O)cc1)Cc1nc2ccccc2c(=O)[nH]1 | 17.9
12 | O=C1CN(C(=O)c2cc3ccccc3oc2=O)C(c2ccc(F)cc2)c2cc(Br)ccc2N1 (stereo not shown) | -68.6
13 | Cc1ccc(-n2cc3ccc([N+](=O)[O-])cc3n2)cc1 | 5.28
14 | COc1ccc(NC(=O)C2CCN(C(=O)[C@@H]3Cc4ccccc4CN3C(=O)OC(C)(C)C)CC2)cc1 | 2.02
15 | COc1ccc(-n2c(Cc3cc(=O)[nH]c(=O)[nH]3)nnc2SCC(=O)Nc2cc(C(F)(F)F)ccc2Cl)cc1 | -3.73
16 | Cc1ccc(CNC(=O)c2ccccc2-n2cnnn2)cc1 | 9.73
17 | Cc1cc(C)c(CN2CCC(n3nccc3NC(=O)CCOc3ccccc3)CC2)cc1C | -26.1
18 | CN(CCOc1ccc(Cl)cc1)C(=O)C1CCN(C(=O)c2ccc(F)cc2)CC1 | -69.9
19 | O=C(NC1CCN(CC(=O)N(c2ccccc2)c2ccccc2)CC1)c1ccc([N+](=O)[O-])cc1 | -78
20 | CCC(C)[C@H](NC(=O)NCc1ccc(OC)c(OC)c1)C(=O)O (stereo partly shown) | 7.82
21 | CCC(=O)N1CCN(c2ccc(Cl)cc2NC(=O)Cc2ccccc2)CC1 | -46.3
22 | Cc1cc2nc(-c3cccnc3SCC(=O)NCc3ccco3)[nH]c2cc1C | -5.15

Row | Structure (SMILES) | hERG current change (%, negative = inhibition) at 10uM [%]
23 | CCCCCN(C(=O)CCC(=O)OC(C)C(=O)NC1CCCCC1)c1c(N)n(CCCC)c(=O)[nH]c1=O (stereo not shown) | 16.1
24 | O=C(N/N=C\c1ccco1)Nc1cccc(Cl)c1 | -5.83
25 | Cc1c(C(=O)/C=C/N(C)C)nnn1-c1ccc(F)c(Cl)c1 | 2.73
26 | CC(C)(C)NS(=O)(=O)c1cc2c3c(c1)CCN3C(=O)CC2 | 17.4
27 | O=C(NC1CC2CCCC(C1)N2S(=O)(=O)c1ccccc1)c1ccccc1 (stereo not shown) | -44
28 | CCOC(=O)C1CCN(C(=O)COc2ccc(N(C)S(=O)(=O)c3ccc(OCC)cc3)cc2)CC1 | -4.08
29 | COc1ccc(S(=O)(=O)N2CCN(CC(=O)c3ccc(O)c(O)c3)CC2)cc1 | -45
30 | Cc1ccccc1-n1nnc2c(=O)oc3ccccc3c21 | 8.96
31 | Cc1ccc(-n2c(O)c(/C=N/c3ncc(Br)cc3Br)c(=O)[nH]c2=O)cc1 | 2.79
32 | CN1CCCN(Cc2nc(-c3cccc(C(F)(F)F)c3)no2)CC1 | -60.2
33 | CCN(CC)CCn1c(=S)[nH]c2ccc(Br)cc2c1=O | -66.7
34 | CCCOc1ccc(C(C)=O)cc1CSCCC#N | -1.08
35 | O=C(Nc1ccc2c(c1)CCC2)C1CCN(c2ncccn2)CC1 | 20.6
36 | CC#CCC(CC#CC)c1nc2ccccc2c(=O)n1N | -1.36
37 | CN=C1c2cc3c(Br)c(OC)ccc3n2CCN1C.Cl | -66.9
38 | Cc1ccc(C)c(NC(=S)N2CCN(c3cccc(C(F)(F)F)c3)CC2)c1 | 7.13
39 | COc1ccc(Cl)cc1NC(=O)c1ocnc1C | 10.1
40 | COc1ccc2c(c1)CCc1c(C(=O)Nc3cc(C)n(Cc4ccc(Cl)cc4)n3)noc1-2 | -30.5
41 | NC(=O)c1ccccc1NC(=O)NC1CCCCC1 | -6.68
42 | Cn1cnnc1SCC(=O)NC1CCCN(Cc2ccc(Cl)cc2)C1 (stereo not shown) | -0.412
43 | Cc1ccc(-c2c(C(=O)NCc3ccc(F)cc3)oc(=O)c3ccccc23)cc1 | -13
44 | O=C1NC(=O)C(Cc2ccccc2)(c2cccnc2)N1 (stereo not shown) | 17.7

Row | Structure (SMILES) | hERG current change (%, negative = inhibition) at 10uM [%]
45 | Cc1ccc(CNC(=O)c2ccccc2N)cc1 | 5.16
46 | Cc1[nH]c2ccccc2c1/C=N/NC(=S)NC(C)C | 12.1
47 | CC(C)CCN(CCC(C)C)CC(O)Cn1c2ccccc2c(=O)c2ccccc21 (stereo not shown) | -22
48 | Cc1nc2ccc(NC(=O)c3cccs3)cc2s1 | 19.8
49 | COc1cc(Cl)c([C@@H]2C[C@H]3CN(c4ccccc4)C(=O)[C@]34CCCN24)cc1OC | -70.9
50 | CC1(C)CC(=O)C=C(Nc2cc(-c3ccccc3)[nH]n2)C1 | -11.2
51 | CCN1CCN(CC2COc3ccccc3O2)CC1.Cl (stereo not shown) | -4.7
52 | CC(=O)c1c(C)[nH]c(C(=O)CSc2nnc(-c3ccco3)n2Cc2ccccc2)c1C | -61.5
53 | CN(C)c1ccc2c3c(ccc(N(C)C)c13)COC2 | -34.8
54 | CCCCCCSc1nsc(N)n1 | -10.8
55 | O=C(Nc1nccs1)c1cccc(S(=O)(=O)N2CCCC2)c1 | -6.01
56 | C=CCN1CCN(C(=O)c2cc3c(s2)CCCC3)CC1 | -19.3
57 | O=C(CCN1C(=O)[C@@H]2Cc3ccccc3CN2C1=O)NCc1ccc(Cl)cc1 | -64.2
58 | CCN(C(=O)c1cc2c(=O)n3ccccc3nc2n1C)C1CCCCC1 | 6.65
59 | CC(=O)Cc1c(C(=O)O)c(C)nn1-c1ccccc1 | 21.5
60 | CN(C)CCn1c2c(c(SCC(=O)Nc3ccc4c(c3)OCCO4)nc1=O)CCC2 | -16.1
61 | CC(=O)OC1N=C(c2ccccc2)c2cc(Br)ccc2NC1=O (stereo not shown) | -10.2
62 | CCCCN(C)C(=O)c1ccc2c(c1)S(=O)(=O)c1ccccc1C2=O | -24.4
63 | O=C(O)CCn1c(=O)[nH]c2ccccc2c1=O | 12.4
64 | NC(=O)c1ccc(NC(=O)COC(=O)CNC(=O)c2sc3ccccc3c2Cl)cc1 | -12.8
65 | Cc1noc(C)c1COc1ccccc1C(=O)NC(C)c1ccc(Cl)cc1 (stereo not shown) | -55.8
66 | COc1ccccc1N1C(=O)c2ccc(C(=O)Nc3ccc(F)cc3)cc2C1=O | 1.07

Row | Structure (SMILES) | hERG current change (%, negative = inhibition) at 10uM [%]
67 | Cc1cccc(Nc2nc(NCc3ccco3)nc(N)c2[N+](=O)[O-])c1 | 10.6
68 | O=C(CCn1c(=O)oc2ccccc21)Nc1cccc(Cl)c1 | -2.8
69 | COc1cc(/C=C/C(=O)Nc2nnc(CC(C)C)s2)cc(OC)c1OC | -27.8
70 | COc1ccc(C(=O)Cc2ccc(OC)c(OC)c2)c(OC)c1 | -0.547
71 | COc1cccc(CN2CCC(C(=O)N3CCN(c4ccccc4F)CC3)CC2)c1 | -53
72 | COc1ccc(C(CCNCc2ccc(OC(C)C)cc2)c2ccccc2OC)cc1 (stereo not shown) | -76
73 | Cc1ccc(-n2c(=O)c3c4c(sc3n(Cc3cc(=O)n5ccccc5n3)c2=O)CCC4)cc1C | -69.1
74 | O=C(NCCCn1ccnc1)c1ccco1 | -4.47
75 | CC(C)Nc1ccc(Cl)cc1[N+](=O)[O-] | 14.3
76 | O=C(c1ccco1)N1CCN(c2c([N+](=O)[O-])nn(-c3cccc(Cl)c3)[n+]2[O-])CC1 | -38.1
77 | Cc1cnc(NC(=O)CSc2nnc(Cc3ccccc3)n2C)s1 | -12.1
78 | COCCN(C(=S)Nc1ccc(OC)c(Cl)c1)C1CCN(C(C)C)CC1 | -35.9
79 | COc1c(C)cc(C(=O)C2CCCN(Cc3cnc(C)s3)C2)cc1C (stereo not shown) | -7.68
80 | O=C(Nc1ccc2oc(=O)ccc2c1)c1cc([N+](=O)[O-])ccc1N1CCOCC1 | -41.8
81 | COc1ccc(/C=C/C(=O)N/C(=C\c2ccco2)C(=O)NCCc2nc3ccccc3[nH]2)cc1 | -72.7
82 | O=C(COC(=O)c1cnccn1)c1cccc([N+](=O)[O-])c1 | 14.4
83 | COc1ccccc1C(CNC(=O)c1cc(S(=O)(=O)N2CCOCC2)ccc1C)N1CCCC1 (stereo not shown) | 2.53
84 | O=C(NCC(=O)N1CC=C(c2ccccc2)CC1)c1ccco1 | -78.4
85 | Nc1cc[n+](CC(=O)c2ccc3c(c2)OCCO3)cc1.[Br-] | -0.154
86 | Cc1ccc(CN(Cc2cc3cccc(C)c3[nH]c2=O)C(=S)NCCCN(C)C)cc1 | -65
87 | O=C(c1ccc(COc2ccccc2Cl)o1)N1CCCC1 | -23.6
88 | Cc1ccc(C)c2[nH]c(=O)c(CN(CCN3CCCC3)C(=O)Nc3cccc(Cl)c3)cc12 | -74.1
